# B2AR arrestin: beta2AR (human) beta-arrestin recruitment activity. P07550. beta-arrestin recruitment to beta2AR, cell-based reporter. Potency, µM (series often up to 46.1 µM), for inactives: at the highest dose activation, most hits filed as activators. actives 0.02% (n = 330,000);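 also: potency is read from the fitted curve at half-maximal effect; 0% = DMSO controls and full agonism = EC100 isoproterenol or metaproterenol; nearly all actives have a fitted effect of over 65% in size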
# IDH1 R132H inh: blocks human mutant IDH1 R132H enzyme. O75874. IDH1-R132H enzyme, NADPH consumption, diaphorase/resazurin fluorescence. Potency, µM (top dose mostly 76.6 µM), inactives show at the top dose activity change, negative = inhibition, actives largely listed as inhibitors. actives 0.093% (n = 390,000); also: potency is read from the fitted curve at half-maximal effect; % is scaled to controls: 0 for no effect and ±100 for the full control effect; nearly all actives have a fitted effect of over 65% in size
# Target sequence (O75874 whole entry R132H, stated change not applied): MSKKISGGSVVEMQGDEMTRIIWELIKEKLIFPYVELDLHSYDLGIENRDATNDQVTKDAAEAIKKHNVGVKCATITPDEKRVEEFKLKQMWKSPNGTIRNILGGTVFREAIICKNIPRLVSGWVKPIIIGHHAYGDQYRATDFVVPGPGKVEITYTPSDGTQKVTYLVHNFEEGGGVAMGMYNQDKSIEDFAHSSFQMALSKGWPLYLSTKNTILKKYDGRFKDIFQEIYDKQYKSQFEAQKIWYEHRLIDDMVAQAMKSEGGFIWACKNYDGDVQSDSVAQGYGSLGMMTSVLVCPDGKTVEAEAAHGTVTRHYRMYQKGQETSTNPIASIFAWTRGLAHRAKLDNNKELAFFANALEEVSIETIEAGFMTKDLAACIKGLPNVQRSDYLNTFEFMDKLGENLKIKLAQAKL
#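 IDH1-R132H (0.5 ug/mL) preincubated 30 min with compound, then NADPH (0.016 mM) and alpha-KG (2 mM) added; 80 min at RT, pH 7.5. Remaining NADPH coupled via diaphorase/resazurin to fluorescence (540/590 nm); concentration-response curves normalized to no-enzyme control.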
# DRD3 agonist: agonists of human D3 dopamine receptor. max activation, %. AID 652048. D3R DiscoveRx beta-arrestin cells, luminescence, 90 min. actives 0.58% (n = 410,000). P35462; in the data active = max activation above about 30%; also: 0% is about no effect
#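 Agonist-mode cell screen: cells plated at 1500/well and incubated overnight at 37 °C, then exposed to library compounds for 90 min at 37 °C. Detection reagent was added for 30–60 min at room temperature, and luminescence was read.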
# a7 integrin act: activators of alpha7 integrin expression for muscular dystrophy. alpha7betagal myoblasts, beta-gal FDG fluorescence, 48 h. Potency, µM (top dose mostly 38.3 µM), for the others: at the highest dose activation, hits mostly activators. actives 0.064% (n = 350,000);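 also: potency is read from the fitted curve at half-maximal effect; 100% = response of the positive control SU9516; nearly all actives have a fitted effect of over 60% in size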
#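 Alpha7betagal+/- myoblasts (passage 13) were plated 16-24 hr, then exposed to compounds (1:260 dilution of DMSO stock) for 48 hours at 37C. After MPER lysis, β-galactosidase reporter activity was read as FDG fluorescence (ex 480/em 540) after 30 minutes.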
# D3 antag: blocks the human D3 dopamine receptor; max response, negative = inhibition, %; actives 2.5% (n = 360,000); D3R cells, DiscoveRx beta-arrestin luminescence, antagonist mode; stronger effect = lower value; P35462; AID 652054; in the data active = max response below about -50%; inconclusive = no clear call, values can overlap the other calls; also: % is scaled to controls: 0 for no effect and ±100 for the full control effect
#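 Cells expressing the human receptor were seeded at 1500 cells/well, incubated overnight at 37 degrees C in 5% CO2, then exposed to library compounds with dopamine controls for 90 minutes at 37 degrees C before luminescent detection.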
# Numbers without * were called inactive; ? = inconclusive; · = no result given; ! = not active in a repeat. The list is not random: actives were taken first. Their share in the collection is about 2.9%. Unless noted, calls follow the shape of the dose curve; as a rule, active = well fitted curve in the direction sought with a large enough effect; inconclusive = small, poorly fitted or top-dose-only effect, or another doubt; inactive = no such curve, though single readings can be large; an effect the other way counts as inactive or inconclusive.
SMILES,B2AR arrestin,IDH1 R132H inh,DRD3 agonist,a7 integrin act,D3 antag
CCCOc1ccc(CNC(=O)c2ccc3c(c2)N(CC)CCS3)cc1,-0.7%,-2.8%,-13.7,-12.9%,-65.1*
Cc1ccc([N+](=O)[O-])cc1NC(=O)CN1CCC(C)CC1,-0.8%,0.1%,-11.6,-5.7%,-84.3*
Cc1ccc(S(=O)(=O)N(CC(O)CN2CCOCC2)c2cc(Cl)ccc2Cl)cc1 (configuration not stated),0.4%,-2.9%,-17.9,-32.0%,-53.5*
CC(=O)O[C@]1(C(C)=O)CC[C@H]2[C@@H]3C=C(Cl)C4=CC(=O)[C@@H]5C[C@@H]5[C@]4(C)[C@H]3CC[C@@]21C,0.1%,-2.4%,14.4,·,-84.9*!
O=C(Cn1nnc(-c2ccccc2-n2cnnn2)n1)NCc1ccccc1,0.0%,0.5%,-2.7,4.3%,-108.5*
CN1CCN(CC(O)c2ccccc2)CC1 (configuration not stated),0.0%,·,·,·,·
CN1CCN(CCC(=O)Nc2ccc(F)c(F)c2)CC1,-0.2%,-2.6%,-2.3,6.1%,-12.6
O=C(c1cccs1)N1CCC(N2CCN(c3ccccc3)CC2)CC1,-0.5%,1.6%,47.0*,-1.7%,?
COc1ccc(C2(CNC(=O)CCC(=O)O)CCCC2)cc1OC,0.0%,1.5%,-0.3,27.9%,-51.2*
CC(=O)Nc1c(C)nn(-c2ccccc2)c1N1CCC(C(=O)NCc2cccc(Cl)c2)CC1,·,1.1%,8.5,·,·
CC1CCCN(CC(=O)Nc2ccc(S(=O)(=O)N3C(C)CCCC3C)cc2)C1 (configuration not stated),·,7.8%,-1.8,-12.9%,-51.0*
COc1cccc2c1C(=O)C=C(C)C2=O,-1.4%,-23.6%,1.3,-330.4%,-29.5
Cc1cccc(NC(=S)NC2CCCC2)c1C,-0.4%,0.0%,3.1,-18.9%,7.3
CCc1nc2ccc(C(=O)N(C)CCN(C)C)cn2c1N(C)Cc1cc2ccccc2s1,·,·,-26.8,·,-68.9*
CCCCC(O)c1ccccc1 (configuration not stated),·,·,0.5,·,·
COCC(C)NC(=O)NC(=O)c1ccc(Cl)cc1 (configuration not stated),-0.1%,10.4%,-5.1,21.6%,-103.9*
CN(C(=O)c1ccc(OC2CCN(C(=O)c3cccnc3)CC2)cc1)C1CCCCC1,-0.2%,8.8%,5.5,-58.8%,17.4
COc1cc(C)c(Cl)cc1S(=O)(=O)N1CCSC1,0.0%,-0.6%,10.1,-19.1%,-0.3
O=C(NC(=S)NNC(=O)c1ccccc1O)c1cccs1,0.0%,0.0%,37.0*,-38.4%,0.9
CC(C)(C=O)C1=CC(=O)c2ccccc2C1=O,-0.9%,16.4%,-28.1,-46.1%,-111.5*
CC1CCc2sc(C(=O)NC3CCN(Cc4ccccc4)CC3)cc2C1 (configuration not stated),-0.1%,-8.8%,-18.5,-63.9%,-95.3*
O=C(NC(=S)N(Cc1ccccc1)Cc1ccccc1)c1ccccc1F,5.4%,-0.4%,-2.3,-37.0%,-69.4*
Cc1ccc(-n2c3c(c(=O)[nH]c2=O)C(NC(=O)C(C)(C)C)(C(F)(F)F)C(=O)N3)cc1 (configuration not stated),·,-10.8%,3.9,·,·
O=C(CN1C(=O)CC(c2ccco2)Sc2ccccc21)Nc1cccc(C(F)(F)F)c1 (configuration not stated),·,-14.2%,-8.2,·,·
COc1ccccc1NC(=O)c1c(C)cc(C)nc1SCC(=O)Nc1cccc(C)c1,·,0.0%,3.0,·,·
CCCCc1cc2c(=O)c(C(=O)OC)c[nH]c2cc1OCc1ccccc1,·,·,11.3,·,·
CN1CCCN(Cc2ccccc2Br)CC1,-0.4%,3.1%,-9.7,-5.7%,-51.3*
Cc1ccc(-n2cc(CNCCCn3cccn3)c(-c3cccc(C)c3)n2)cc1,-1.1%,0.0%,-19.8,-73.4%,-73.4*
OCC1(Cc2ccc(Cl)cc2)CCN(Cc2ccc3nsnc3c2)CC1,-1.5%,7.3%,-7.2,0.0%,?
